Measurements taken from PubChem BioAssay AID1117361 (Southern Research Institute, 2015).
Screen size: about 3,600 compounds; about 900 (25%) were called active. No rule for the calls is given here. A selection follows. Entries with a potency or affinity are not part of this list.

The molecules below were run against Protein Tat (Human immunodeficiency virus type 1 group M subtype B (isolate HXB2)) (UniProt P04608) (assay: inhibitors of Tat binding to TAR RNA, dose response, counter-screen for Vif-APOBEC3G degradation inhibitor project, biochemical, fluorescence polarization, FAM-labeled TAR RNA (AID 1117361)). Settings: outcome: dose series up to 100 µM unless noted; series mostly up to 100 µM; inhibition: at the top concentration.

Which “inhibition” value does the source give for CCOC(=O)C(NC(=O)NC1CCCCC1)(c1ccccc1)C(F)(F)F (stereo unspecified) here?
Its value is 2.03% (inactive).

With CCOc1ccccc1C(=S)NC1CCCCC1 as the molecule, how does the “inhibition” value read?
Its value is 4.34% (inactive).

Which “inhibition” value does the source give for COc1cc(CN2CCNC(=O)C2CC(=O)N(Cc2nccn2C)C(C)C)cc(OC)c1 (stereo unspecified) here?
Its value is 24.7% (inactive).

With CCOCC(=O)Nc1nc2ccc(OC)cc2s1 as the molecule, how does the outcome read?
The outcome was “inactive”.

CC(NC(=O)c1cccs1)C(c1cccs1)N1CCN(Cc2ccccc2)CC1 (stereo unspecified) was tested. Which “inhibition” value did it give?
The value was 1.36% (inactive).

With COCCCN1C(=O)C(O)=C(C(C)=O)C1c1ccccn1 (stereo unspecified) as the molecule, how does the “inhibition” value read?
Its value is 15.5% (inactive).

How did the “inhibition” value turn out when CCOc1ccc(OCC)c(S(=O)(=O)NCc2ccc3c(c2)OCO3)c1 was run?
The value was 1.35% (inactive).

For COC(=O)CC(NS(=O)(=O)c1cccs1)c1cccc2ccccc12 (stereo unspecified), which “inhibition” value is on record?
Its value is 0.68% (inactive).

For Cc1ccc(SCCNC(=O)c2cccc([N+](=O)[O-])c2C)cc1, which “inhibition” value is on record?
The value was 2.03% (inactive).

Which outcome does the source give for CCOC(=O)Cn1c(=O)oc2cc(S(=O)(=O)Nc3c(C)cc(C)cc3C)ccc21 here?
The outcome was “inactive”.

How did the outcome turn out when CCOc1ccc(Br)cc1/C=N/O was run?
The outcome was “inactive”.

Which outcome does the source give for O=C(CN1C(=O)c2ccccc2C1=O)NCC(=O)OCC(=O)c1cccc([N+](=O)[O-])c1 here?
Its outcome is “inactive”.

O=C1CN(C(=O)COC(=O)C23CC4CC(CC(O)(C4)C2)C3)c2ccccc2N1 was tested. Which outcome did it give?
Its outcome is “inactive”.

For COc1ccc(NC(=O)CCc2nc(-c3ccccc3F)no2)cc1, which “inhibition” value is on record?
Its value is 1.36% (inactive).

Which “inhibition” value does the source give for O=C(NCCCN1CCOCC1)c1ccc(Br)s1 here?
The value was 6.08% (inactive).

For CC1CCN(C(=O)CCc2nc3cc(S(=O)(=O)N(C)C)ccc3n2C)CC1, which “inhibition” value is on record?
The value was 7.43% (inactive).

With CCC(CC)NC(=O)Nc1ccc(F)cc1F as the molecule, how does the outcome read?
Its outcome is “inactive”.

CCC(CC)c1nc2cc(OC)c(OC)cc2c(=O)o1 was tested. Which “inhibition” value did it give?
Its value is 3.38% (inactive).

How did the outcome turn out when Oc1ccc(C2Nc3cccc4cccc(c34)N2)c(O)c1 was run?
The outcome was “inactive”.

How did the “inhibition” value turn out when CCOC(=O)C1CCCC12Nc1cccc3cccc(c13)N2 (stereo unspecified) was run?
Its value is 3.67% (inactive).

CCCCc1nc2sc3c(=O)[nH]cnc3c2c2c1CCCC2 was tested. Which “inhibition” value did it give?
Its value is 2.47% (inactive).

Cc1cccnc1Nc1nc(-c2ccc(O)c(O)c2)cs1 was tested. Which outcome did it give?
Its outcome is “inactive”.

CC(C)(C)C(=O)OCc1nc(-c2ccc(O)c(O)c2)cs1 was tested. Which “inhibition” value did it give?
Its value is 14% (inactive).

For CCc1nnc(NC(=O)c2ccc(S(=O)(=O)N(CC(C)C)CC(C)C)cc2)o1, which outcome is on record?
Its outcome is “inactive”.

Which “inhibition” value does the source give for CCCNC(=O)c1ccc(-c2nc3ccccc3s2)s1 here?
The value was 2.41% [at 50 µM] (inactive).

Which “inhibition” value does the source give for Cc1nnc(SCCCn2c(N3CCN(c4ccccc4)CC3)nc3c2c(=O)[nH]c(=O)n3C)s1 here?
Its value is 7.5% (inactive).

NCCCSC1=NCCCN1 was tested. Which “inhibition” value did it give?
The value was 0.68% (inactive).

How did the “inhibition” value turn out when COc1ccccc1NC(=O)C1=C(C)Nc2nnnn2C1c1ccccn1 (stereo unspecified) was run?
Its value is 3.38% (inactive).

How did the outcome turn out when CCCCCOC(=O)C1=C(C)Nc2nnnn2C1c1ccccc1Cl (stereo unspecified) was run?
The outcome was “inactive”.

How did the “inhibition” value turn out when COc1cccc(N2C(=O)C3ON(c4ccccc4)C(c4cccs4)C3C2=O)c1 (stereo unspecified) was run?
The value was 2.03% (inactive).

COc1ccc(N2CCN(CC(=O)c3c(C)n(C)c4ccc(OC)cc34)CC2)cc1 was tested. Which “inhibition” value did it give?
Its value is 1.65% (inactive).

For CN1CCN(CCCNC(=O)C2CC(=O)N(C3CCCCC3)C2)CC1 (stereo unspecified), which outcome is on record?
Its outcome is “inactive”.

For C=CCn1c(C)cc(C(=O)COC(=O)C2CC(=O)N(Cc3ccccc3)C2)c1C (stereo unspecified), which “inhibition” value is on record?
Its value is 16.9% (inactive).

For CC1C/C(=N/N2C(=O)CSC2=S)CC(C)(C)C1 (stereo unspecified), which “inhibition” value is on record?
The value was 22.5% (inactive).

For COCCNc1nc2c(c(=O)n(C)c(=O)n2C)n1Cc1cccc(C)c1, which “inhibition” value is on record?
The value was 5.46% (inactive).

How did the “inhibition” value turn out when CCOc1cc(C(=O)Nc2cc(C)ccn2)cc(OCC)c1OCC was run?
Its value is 0.68% (inactive).

COc1ccc(S(=O)(=O)n2nc(OC(=O)c3ccc(C)cc3)cc2N)cc1 was tested. Which outcome did it give?
The outcome was “inactive”.

With Nc1ccc(N=Nc2ccc(O)cc2)c(N)n1 as the molecule, how does the outcome read?
Its outcome is “inactive”.

For COCCn1c(SCC(=O)N2CCC(C)CC2)nc2c([nH]c3ccccc32)c1=O, which “inhibition” value is on record?
Its value is 8.35% (inactive).

How did the “inhibition” value turn out when Cn1nc(C(F)(F)F)c2cc(C(=O)NC3CC3)sc21 was run?
Its value is 6.76% (inactive).

O=[N+]([O-])c1ccc(CNc2ccc(F)cc2)s1 was tested. Which outcome did it give?
Its outcome is “inactive”.

How did the outcome turn out when COc1cccc(CN2CCSCC2)c1 was run?
The outcome was “inactive”.

CCOc1ccc(N(CC(=O)Nc2cccc(OC)c2)S(=O)(=O)c2c(C)noc2C)cc1 was tested. Which outcome did it give?
Its outcome is “inactive”.

With CCN1CCN(S(=O)(=O)c2cccs2)CC1 as the molecule, how does the outcome read?
Its outcome is “inactive”.

O=[N+]([O-])c1ccc(O)c2ncccc12 was tested. Which “inhibition” value did it give?
The value was 21.4% (inactive).

Which “inhibition” value does the source give for O=c1c2ccccc2c(-c2ccccc2)nn1-c1cc(Cl)ccc1[N+](=O)[O-] here?
The value was 4.77% (inactive).

How did the “inhibition” value turn out when Cc1ccccc1CS(=O)(=O)Cc1ccc(C(=O)N2CCOCC2)o1 was run?
Its value is 12.2% (inactive).

Which “inhibition” value does the source give for O=C(COC(=O)Cc1cccc(C(F)(F)F)c1)NCC1CCCO1 (stereo unspecified) here?
The value was 10.8% (inactive).

For COc1ccc(CC(=O)Nc2ccc(-c3csc(C)n3)cc2)cc1, which “inhibition” value is on record?
Its value is 2.03% (inactive).

How did the “inhibition” value turn out when O=C(O)/C=C/c1ccc(S(=O)(=O)N2CCN(CCN3C(=O)C4C5C=CC(C5)C4C3=O)CC2)cc1 (stereo unspecified) was run?
The value was 3.3% (inactive).

With COc1ccc(-n2c(SCC(=O)NNC(=O)c3ccccc3C)nnc2-c2ccncc2)cc1 as the molecule, how does the “inhibition” value read?
The value was 0.68% (inactive).

Which outcome does the source give for CC(C)(C)c1cc(N/C=C\c2nnnn2-c2ccc(Br)cc2)no1 here?
The outcome was “inactive”.

CCCCn1cnc2c1c(=O)n(C)c(=O)n2C was tested. Which outcome did it give?
Its outcome is “inactive”.

COc1ccc(/C=N/NC(=O)Cn2cnc3c2c(=O)n(C)c(=O)n3C)c(OC)c1OC was tested. Which outcome did it give?
Its outcome is “inactive”.

CC(/C=C/c1ccco1)=N\NC(=O)c1cccnc1 was tested. Which outcome did it give?
The outcome was “inactive”.

How did the “inhibition” value turn out when O=C(Nc1ccc2c(c1)oc1ccccc12)c1cccnc1 was run?
Its value is 5.41% (inactive).
